Reference: the supplement of paper PMC12297408
Structures can show the parent of a compound that is named as a salt. About 40 (3%) of roughly 1,300 compounds showed activity. The entries come from a sample that favours actives as a whole. Unmarked numbers belong to inactive results.

Test system: Plasmodium falciparum NF54/iGP1_RE9H ulg8 stage V gametocytes
Test: gametocyte viability (luciferase signal relative to DMSO control) (% of DMSO control); higher = less gametocytocidal activity, active = 50 or less
Conditions: exposure time: 72 h
Method in brief: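 NF54/iGP1_RE9Hulg8 stage V gametocytes (day 12; ~2.5% gametocytemia, 3% hematocrit) were incubated with compounds at 10 µM or 1 µM final, in one well each, for 72 h at 37 °C in medium with 0.5% Albumax II. Luminescence after D-luciferin addition was read on an IVIS Lumina II. Viability refers to the mean of plate DMSO vehicle wells.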

SMILES | gametocyte viability (concentration: 1 µM) | gametocyte viability (concentration: 10 µM)
Clc1ccc(Nc2nnc(Cc3ccncc3)c3ccccc23)cc1 [Vatalanib] | 89.2 | 69.1
Cn1nnc2c(C(N)=O)ncn2c1=O [Temozolomide] | 86.9 | 88.1
C=C1C[C@H]2[C@@H]3C=C(C)C4=CC(=O)CC[C@]4(C)[C@H]3CC[C@]2(C)[C@@]1(OC(C)=O)C(C)=O [Melengestrol acetate] | 85.4 | 87.2
CCOC(=O)[C@H](CCc1ccccc1)N[C@@H](C)C(=O)N1Cc2ccccc2C[C@H]1C(=O)O [Quinapril HCl] | 98.4 | 98.4
CCCc1cc(C(N)=S)ccn1 [Prothionamide] | 93.7 | 95.2
Cc1c(C)c2c(c(C)c1O)CCC(C)(C(=O)O)O2 (configuration not stated) [Trolox] | 88.2 | 87.5
C[C@]12CC[C@@H]3c4ccc(O)cc4C[C@@H](CCCCCCCCC[S+]([O-])CCCC(F)(F)C(F)(F)F)[C@H]3[C@@H]1CC[C@@H]2O (some centres not stated) [Fulvestrant] | 90.3 | 84.7
Cc1cc(NC(=O)C2=C(O)c3ccccc3S(=O)(=O)N2C)no1 [Isoxicam] | 82.8 | 81.8
CN(C)CCN(Cc1ccc(Cl)cc1)c1ccccn1 [Chloropyramine hydrochloride] | 87.4 | 90.3
CSc1ccc2c(c1)C(N1CCN(C)CC1)Cc1ccccc1S2 (configuration not stated) [Methiothepin maleate] | 86.1 | 75.3
COC1=CC(=O)C[C@@H](C)[C@]12Oc1c(Cl)c(OC)cc(OC)c1C2=O [Griseofulvin] | 89.3 | 84.6
CC(=O)O[C@H]1C[C@@H]2CC[C@@H]3[C@H](CC[C@@]4(C)[C@H]3C[C@H]([N+]3(C)CCCCC3)[C@@H]4OC(C)=O)[C@@]2(C)C[C@@H]1N1CCCCC1 [Vecuronium bromide] | 85.2 | 93.1
COC(=O)C1=C(C)NC(C)=C(C(=O)OC)C1c1ccccc1[N+](=O)[O-] [Nifedipine] | 91.8 | 80.7
O=C1OC(CN2CCOCC2)CN1/N=C/c1ccc([N+](=O)[O-])o1 (configuration not stated) [Furaltadone hydrochloride] | 89.7 | 93.4
CCCCC(=O)N(Cc1ccc(-c2ccccc2-c2nnn[nH]2)cc1)[C@H](C(=O)O)C(C)C [Valsartan] | 81.5 | 81
CN1CCN2c3ncccc3Cc3ccccc3C2C1 (configuration not stated) [Mirtazapine] | 79.6 | 77.4
CCCCCNC(=N)N/N=C/c1c[nH]c2ccc(OC)cc12 [Tegaserod maleate] | 88.4 | 6.12 (active)
CCc1ccc(CCOc2ccc(CC3SC(=O)NC3=O)cc2)nc1 (configuration not stated) [Pioglitazone] | 86 | 88.2

SMILES | gametocyte viability (concentration: 1 µM) | gametocyte viability (concentration: 10 µM)
CCOC(=O)C1=C(COCCN)NC(C)=C(C(=O)OC)C1c1ccccc1Cl (configuration not stated) [Amlodipine] | 82.2 | 63.1
CCC(C)(C)c1ccc(CC(C)CN2C[C@@H](C)O[C@@H](C)C2)cc1 (some centres not stated) [Amorolfine hydrochloride] | 79.2 | 71.3
Cc1ccc(S(=O)(=O)NC(=O)NN2CC3CCCC3C2)cc1 (configuration not stated) [Gliclazide] | 91.8 | 88.7
C[C@H](CCC(=O)O)[C@H]1CC[C@H]2[C@@H]3C(=O)C[C@@H]4CC(=O)CC[C@]4(C)[C@H]3CC(=O)[C@]12C [Dehydrocholic acid] | 95.4 | 93.6
CCN[C@H]1C[C@H](C)S(=O)(=O)c2sc(S(N)(=O)=O)cc21 [Dorzolamide hydrochloride] | 80.2 | 87.2
NC(=O)c1ccc[n+]([C@@H]2O[C@H](COP(=O)([O-])OP(=O)(O)OC[C@H]3O[C@@H](n4cnc5c(N)ncnc54)[C@H](O)[C@@H]3O)[C@@H](O)[C@H]2O)c1 [Nadide] | 85.3 | 79.3
c1ccc(CNc2ncnc3nc[nH]c23)cc1 [Aminopurine, 6-benzyl] | 69.7 | 43.9 (active)
O=C(O)[C@H]1/C(=C/CO)O[C@@H]2CC(=O)N21 [Potassium clavulanate] | 91.1 | 87.4
Cc1ccc(C)c(OCCCC(C)(C)C(=O)O)c1 [Gemfibrozil] | 86.7 | 88.3
N#Cc1cc(NC(=O)C(=O)O)c(Cl)c(NC(=O)C(=O)O)c1 [Lodoxamide] | 91.8 | 102
COc1cc2nc(N3CCN(C(=O)c4ccco4)CC3)nc(N)c2cc1OC [Prazosin hydrochloride] | 90.8 | 42.9 (active)
COc1ccc2[nH]c([S+]([O-])Cc3ncc(C)c(OC)c3C)nc2n1 (configuration not stated) [Tenatoprazole] | 90.8 | 79.8
CN1CCN(CC(=O)N2c3ccccc3C(=O)Nc3cccnc32)CC1 [Pirenzepine dihydrochloride] | 86.5 | 83.3
Cc1ccccc1C(OCCN(C)C)c1ccccc1 (configuration not stated) [Orphenadrine hydrochloride] | 84.4 | 87.5
CC1=C(CC(=O)O)c2cc(F)ccc2/C1=C\c1ccc([S+](C)[O-])cc1 (configuration not stated) [Sulindac] | 88.6 | 82.7
CCCCCCCCCCCCCCCC[N+](C)(C)CCN(Cc1ccc(OC)cc1)c1ncccn1 [Thonzonium bromide] | 77 | 1.76 (active)
Cc1c(C)c2c(c(C)c1O)CCC(C)(COc1ccc(CC3SC(=O)NC3=O)cc1)O2 (configuration not stated) [Troglitazone] | 81.7 | 76.3
CN(C)CCOC(C)(c1ccccc1)c1ccccn1 (configuration not stated) [Doxylamine succinate] | 87.8 | 87.7
